Compound activity from PubChem BioAssay.
Mdm2-MdmX inh – inhibitors of human Mdm2-MdmX association, primary screen, cell-based, luminescence, split luciferase, SaOS-2, uHTS; Protein Mdm4 (Homo sapiens) + E3 ubiquitin-protein ligase Mdm2 (Homo sapiens), …; SaOS-2 split-luciferase Mdm2/MdmX complementation; inhibition, % at 8 µM; actives 3% (n = 330,000);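 active means inhibition of at least 50% at 8 µM in the primary screen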
HIF-2a inh – HIF-2a reporter inhibitors, primary screen, luminescence, 786-0 RCC cells; 786-0 RCC cells HIF-2a reporter, luciferase luminescence, overnight; inhibition, % at 18.8 µM; actives 0.72% (n = 360,000); AID 624352, 2012;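 active means inhibition of the luminescence signal of 40% or more relative to plate controls, in a single-dose primary screen at 18.75 µM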
KKLEB tox – cytotoxicity in KKLEB CF airway cells, primary screen, cytotoxicity control for CF NF-kB inhibitor project, cell-based, uHTS, fluorescence assay plates; KKLEB CF airway cells viability, ATPlite luminescence, overnight; stronger effect = lower value; cells stimulated with P. aeruginosa culture filtrate; activity change (cytotoxicity), % at 5 µM; actives 0.36% (n = 360,000);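 active means corrected activity change at or below -50% at 5 µM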
CF NFkB inh – inhibitors of PAF-induced NF-kB signaling, primary screen, cell-based, GFP fluorescence, uHTS; KKLEB NF-kB-GFP reporter, GFP fluorescence overnight; inhibition, % at 5 µM; actives 0.86% (n = 360,000);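 active means at least 50% inhibition at 5 µM, scaled per plate between neutral and stimulator controls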;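 further: PAF is a Pseudomonas aeruginosa culture filtrate used as stimulus; plate controls were PAF-stimulated DMSO wells for no effect and unstimulated DMSO wells for full effect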
Peg3 prom inh – Peg3 promoter-driven luciferase inhibitors, primary screen, cell-based, HeLa, luciferase luminescence; HeLa PEG-Prom luciferase reporter, overnight; inhibition, % at 20 µM; actives 1.7% (n = 360,000);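 active means inhibition of at least 50% at 20 µM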
ABHD5-PLIN5 inh – ABHD5-PLIN5 interaction inhibitors, primary screen, cell lysate, split luciferase complementation, luminescence; Perilipin-5 (Homo sapiens) + 1-acylglycerol-3-phosphate O-acyltransferase ABHD5 (Homo …; Split G. princeps luciferase complementation, 4 h; inhibition, % at 4 µM; actives 0.78% (n = 360,000); AID 602281, 2012;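 active means inhibition above the mean inhibition across every tested compound plus 3 SD, cut at about 22% in these data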;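 further: 0% = DMSO only wells and the 100% control is not disclosed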
Target sequence (Q00G26 whole entry, looked up): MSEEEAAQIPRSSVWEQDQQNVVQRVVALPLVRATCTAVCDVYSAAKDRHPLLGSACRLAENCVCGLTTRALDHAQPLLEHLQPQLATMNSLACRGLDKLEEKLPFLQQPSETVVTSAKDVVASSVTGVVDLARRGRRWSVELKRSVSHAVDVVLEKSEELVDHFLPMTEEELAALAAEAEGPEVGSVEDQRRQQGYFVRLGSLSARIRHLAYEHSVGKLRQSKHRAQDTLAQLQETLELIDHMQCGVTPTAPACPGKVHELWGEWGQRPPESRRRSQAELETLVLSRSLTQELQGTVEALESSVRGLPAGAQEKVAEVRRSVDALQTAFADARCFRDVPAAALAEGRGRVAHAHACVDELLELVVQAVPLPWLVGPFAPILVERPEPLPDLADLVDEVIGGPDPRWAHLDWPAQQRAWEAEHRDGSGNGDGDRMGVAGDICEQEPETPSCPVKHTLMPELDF
Target sequence (Q8WTS1 whole entry, looked up): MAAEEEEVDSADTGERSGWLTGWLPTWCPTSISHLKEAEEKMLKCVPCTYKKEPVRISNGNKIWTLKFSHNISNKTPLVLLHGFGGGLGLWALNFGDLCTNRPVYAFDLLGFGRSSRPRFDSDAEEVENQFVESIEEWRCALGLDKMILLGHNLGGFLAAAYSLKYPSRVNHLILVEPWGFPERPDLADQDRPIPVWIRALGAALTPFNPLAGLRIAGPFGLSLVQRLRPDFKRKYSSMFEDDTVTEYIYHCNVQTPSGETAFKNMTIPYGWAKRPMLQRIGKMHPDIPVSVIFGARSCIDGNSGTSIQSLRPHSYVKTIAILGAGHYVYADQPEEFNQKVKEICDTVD
CF NFkB inh conf – inhibitors of PAF-induced NF-kB signaling, retest, confirmation, cell-based, GFP fluorescence, single concentration; shares compounds with CF NFkB inh; KKLEB CF airway cells, overnight; inhibition, % at 5 µM; actives 64% (n = 1,300); in the data active means inhibition above about 40%;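 further: stimulus PAF is a Pseudomonas aeruginosa filtrate and not platelet activating factor; plate controls were DMSO wells with stimulus for no effect and unstimulated DMSO wells for full effect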
Starred values were filed as active, the others as inactive; . = no result shown; ! = a repeat was not active. Hits are enriched below; roughly 4.6% of the tested compounds scored in any of these assays.

SMILES | Mdm2-MdmX inh | HIF-2a inh | KKLEB tox | CF NFkB inh | Peg3 prom inh | ABHD5-PLIN5 inh | CF NFkB inh conf
CCCn1c(N)c(N(CCOC)C(=O)CSCC(=O)Nc2cccc(C)c2)c(=O)[nH]c1=O | 1 | 15 | 3 | -12 | 3 | -2 | .
COc1ccc(-c2cn[nH]c2-c2ccc(OCc3ccccc3F)cc2O)cc1OC | 50 | 20 | -22 | 60* | 46 | -7 | 60*
Cc1cc(N2C(=O)C(O)=C(C(=O)c3ccc(C)o3)C2c2cccc(Oc3ccccc3)c2)no1 (stereo not drawn) | 2 | 4 | 6 | 51* | 15 | -21 | 64*
Cc1nn(CC(=O)N2CCCCCC2)c(=O)c2cc3occc3n12 | 37 | -5 | 1 | -10 | 1 | 7 | .
CCOC(=O)/C=c1/s/c(=C\c2c(OC)ccc3ccccc23)c(=O)n1CC(=O)NCC1CCCO1 (stereo not drawn) | . | 7 | -33 | 54* | 11 | -10 | 65*
COc1ccccc1N1CCN(C2=CC(=O)CCC2)CC1 | -9 | -19 | 11 | -15 | -9 | 21 | .
CCCCCOC(=O)c1c(N)n(CCOC)c2nc3ccccc3nc12 | 22 | -15 | -7 | -20 | 19 | -9 | .
COc1cc2c(Cc3ccccc3)cncc2cc1O | . | 13 | 3 | 53* | 10 | 13 | 66*
COc1ccc2c(c1)c1ncn(CCc3ccccc3)c(=O)c1n2C | 6 | -34 | 8 | -11 | -17 | -5 | .
Cc1cccc(NC(=O)c2ccc([N+](=O)[O-])o2)n1 | -2 | -3 | -25 | 61* | 14 | -1 | 8
C#CCOCCOCCOCCNc1nc(N2CCN(C(=O)CCCCCCCCCCNC(=O)[C@H]([C@@H](C)CC)n3cc(CCCCN=C(N)N)nn3)CC2)nc(N2CCN(C(=O)CCCCCCCCCCNC(=O)[C@H]([C@@H](C)CC)n3cc(CCCCN=C(N)N)nn3)CC2)n1 | -24 | . | . | . | . | . | .
CCC(=O)O[C@]1(C(=O)CCl)[C@@H](C)C[C@H]2[C@@H]3CCC4=CC(=O)C=C[C@]4(C)[C@@]3(F)[C@@H](O)C[C@@]21C | 15 | 24 | 17 | 77* | 1 | 11 | 18
CCOC(=O)c1c(-c2ccc(C)cc2)csc1NC(=O)c1ccc(N2C(=O)CCC2=O)cc1 | -7 | 10 | -41 | 58* | 5 | 9 | 55*
O=C(COc1ccc(-c2nnco2)cc1)N1CCOCC1 | -7 | 11 | 12 | -6 | 16 | 9 | .
CCC1Nc2ncnc(N3CCCCC3)c2N(Cc2ccc(C)cc2)C1=O (stereo not drawn) | 9 | 19 | -10 | 71*! | 7 | -5 | 17
Cc1ccc(Cc2c(-c3ccc(F)cc3)nc3c(C)cc(Br)cn23)cc1 | . | -39 | -30 | 59* | 55* | -13 | 16
COc1ccccc1C(=O)Nc1ccnn1C1CCN(Cc2ccc3nonc3c2)CC1 | 8 | 8 | 0 | 10 | 23 | -2 | .
O=C(CN(CC1CCCO1)C(=O)CNS(=O)(=O)c1ccccc1)NCCc1ccccc1 (stereo not drawn) | -3 | 6 | -7 | 5 | 17 | 0 | .
Cc1ccc(-c2ccc(CN3C(C(C)C)C(=O)N(Cc4cn(Cc5ccco5)nn4)CCS3(=O)=O)cc2)cc1 (stereo not drawn) | . | 26 | -20 | 69* | 56* | 3 | 39
COc1ccc(NC(=O)CSc2nc(-c3ccc(C)cc3)cc(C(F)(F)F)c2C#N)cc1 | 26 | 6 | -25 | -4 | 10 | 0 | .
CC1(C(=O)NCc2ccc3c(c2)OCO3)CCN1C(=O)Cc1ccc(Cl)cc1Cl (stereo not drawn) | . | 14 | -1 | 10 | 12 | 3 | .
Cc1cccc(N2CCN(C(=O)CCn3c(=S)[nH]c4cc5c(cc4c3=O)OCO5)CC2C)c1 (stereo not drawn) | 32 | -8 | 1 | 69* | 63* | -5 | 101*
Nc1ncnc(Sc2ccc(Cl)cc2)c1[N+](=O)[O-] | . | -20 | -13 | 64* | -7 | 1 | 62*
C=CCc1c(C)nc2c(-c3ccccc3)cnn2c1N1CCOCC1 | . | -356 | -7 | 15 | -394 | 7 | .
Cc1ccc(S(=O)(=O)N/N=C\c2ccc3c(c2)OCO3)c(C)c1 | 1 | 0 | 12 | -10 | 16 | -1 | .
SMILES | Mdm2-MdmX inh | HIF-2a inh | KKLEB tox | CF NFkB inh | Peg3 prom inh | ABHD5-PLIN5 inh | CF NFkB inh conf
CSc1ncc(Cl)c(C(=O)Nc2nnc(SC/C=C/c3ccccc3)s2)n1 | 10 | 7 | 11 | -8 | 13 | 6 | .
Cc1ccccc1OCC(=O)N/N=C/c1cc2ccccc2nc1Cl | 16 | -44 | -10 | -8 | -24 | 0 | .
Nc1cccc2c1C(=O)N(C(=O)/C=C/c1cccc(Br)c1)C2=O | . | 12 | 22 | 56* | 54* | 5 | -67
COC(=O)C1=C/C=C\CN(C(c2ccccc2)c2ccccc2)/C=C\1C(=O)OC | . | 5 | -9 | 24 | -4 | 6 | .
CC(NC(=O)c1ccc([N+](=O)[O-])o1)C1CC2CCC1C2 (stereo not drawn) | 1 | 7 | -9 | 62* | 41 | -12 | 25
CC1CCCCN1c1ncnc(N)c1[N+](=O)[O-] (stereo not drawn) | 37 | 14 | 0 | 74* | 9 | 1 | 64*
N#CC1(Nc2ccc3ccccc3c2)CCCC1 | . | -29 | -3 | -19 | -55 | -4 | .
CCCCn1c(N)c(N(CC(C)C)C(=O)c2ccc(Cl)c(S(=O)(=O)N3CCCC3)c2)c(=O)[nH]c1=O | 13 | 8 | -6 | -11 | 5 | -2 | .
COc1ccccc1NC(=O)C1CC(C(C)C)OC1=O (stereo not drawn) | -4 | -8 | 12 | -7 | 5 | 7 | .
CC(C)Cc1ccc(S(=O)(=O)N2CCOCC2)cc1 | 10 | 1 | -5 | 17 | 6 | -2 | .
COc1cc(NC(=O)c2csc(-c3ccncc3)n2)cc(C(=O)Nc2cccc(C(F)(F)F)c2)c1 | 50 | -19 | 11 | 57*! | 50 | 6 | 71*
Cc1ccnc2nc(C(=O)OCC(=O)N(C)C3CCCCC3)nn12 | . | 8 | -2 | -7 | 6 | -1 | .
COc1ccc(NC(=O)NNC(=O)COc2ccc3cc(Br)ccc3c2)c(OC)c1 | 27 | 11 | -42 | 52* | 22 | 4 | 1
COCCn1c(=NC(=O)CSCC(=O)N2CCOCC2)sc2cc(C)ccc21 | 17 | 12 | 11 | -23 | 17 | -3 | .
O=C(/C=C/c1ccccc1[N+](=O)[O-])N1CCOCC1 | -2 | 19 | -44 | 70* | 11 | -3 | -2
